Experimental findings from PubChem BioAssay are described below.

The structures appear in SMILES notation. Active and inactive are the calls of the source. Unless noted, no stated cut-off is given here; in the data, active means nuclear beta-catenin stimulation mostly above about 4.2% (no sharp cut-off); inactive means mostly below about 10%.

Experiment [1] is described as follows: Wnt pathway potentiators raising nuclear beta-catenin – imaging, WNT3A-conditioned medium, mouse C2C12, NPC library, primary screen (AID 1117326). Conditions: stronger effect = higher value.
Experiment [2] in a line: stimulators of insulin release from INS-1E, primary screen, cell-based, 5 mM glucose, NPC library (AID 1117329;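 active means compound raises insulin release from rat beta cells at 5 mM glucose, no numeric limit stated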). Conditions: rat INS-1E insulin secretion, at 10 µM, stronger effect = higher value.
Experiment [3] in a line: GLP1 release stimulators, primary, NCI-H716, NPC library (AID 1117341;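 active means compound raises GLP1 secretion from the human gut endocrine cells, with no numeric limit stated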). Conditions: NCI-H716 cells, at 10 µM, stronger effect = higher value.
The nature of experiment [4]: compounds altering viability of human ES cells (AID 493140; call rule not given here;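 further: cells exposed to compounds for four days before counting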). Conditions: human embryonic stem cell survival screen; stronger effect = higher value.
A short description of experiment [5]: MELAS cybrid and Rieske KO viability enhancers – cell-based, MELAS cybrids, Rieske KO mouse fibroblasts, CellTiter-Glo, primary screen (AID 1508586;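 active means mean z-score across replicates of 1.96 or higher in either the MELAS or the Rieske mutant cell line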;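 further: z relative to plate mean and SD of compound and empty wells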). The following applies: low glucose. For orientation: Cellular ATP, detected with luciferase, serves as a proxy for viable cell number.
The nature of experiment [6]: galactose survival enhancers in mitochondrial complex I cybrids – cell-based, galactose medium, ATP luminescence, primary screen (AID 1645843;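 active means z-score of at least 1.8 in each of two replicates, scored against plate mean and spread of sample wells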;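 further: positive z means more ATP and so rescue of galactose-driven cybrid death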). Conditions: complex I mutant cybrid cells, 72 h, stronger effect = higher value.
The nature of experiment [7]: compounds altering Cy5-DNA-NS3h complex signal – biochemical, LOPAC1280, artefact control for HCV NS3 helicase inhibitor project (AID 687037; call rule not given here). The following applies: Cy5-DNA-NS3h complex fluorescence interference counterscreen. On the technique in general: The purpose of a counterscreen is to sort out artefacts and off-target activity.
A short description of experiment [8]: viability loss with induced miR-34 in A549 – imaging, A549 dox-inducible miR-34, nuclei and caspase counts, primary screen (AID 1347080;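 active means compounds whose cell count with miR-34 switched on is under 0.7 times the count with it off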). Conditions: A549 miR-34 inducible, Hoechst nuclei count, 48 h.
Experiment [9] is described as follows: blockers of cellular phospholipid synthesis – cell-based, LOPAC library, screen 4, primary screen (AID 1347384; call rule not given here). The following applies: animal cells, phospholipid biosynthesis inhibition screen; at 10 µM.
The nature of experiment [10]: EMT-state selective cytotoxicity in co-culture – imaging, PC-3E GFP, TEM4-18 mCherry, primary screen (AID 1345086;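 active means compounds killing one labelled cell type while sparing the other, by normalised counts and ratio limits, not self-fluorescent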;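 further: cells exposed to compound for 72 h before imaging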;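 on red/green cell ratio (normalised): normalised mesenchymal count divided by normalised epithelial count so high means epithelial killing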). Conditions: PC-3E GFP / TEM4-18 mCherry co-culture, imaging cell counts, at 1 µM.
Experiment [11] concerns the target NAD(+) hydrolase SARM1 (Homo sapiens) (UniProt Q6SZW1). Description: blocking NAD cleavage by SARM1 SAM-TIR – cell lysate, NAD-Glo luminescence (AID 1508614;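 active means compound whose remaining NAD level is above about 45 nM, limit read from the data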). Conditions: SAM-TIR HEK293T lysate NADase, at 1 µM, stronger effect = higher value.
The nature of experiment [12]: growth inhibition of GSK3B-pretreated HCT116 cells – cell-based, CellTiter-Glo, 0.2 to 20 µM (AID 1117336;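 active means compounds lowering colon cancer cell viability after pretreatment blocking the GSK3B kinase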). Conditions: HCT116 viability after GSK3B inhibitor, at 20 µM, stronger effect = higher value.
Experiment [13] can be described thus: inhibition of endothelial tube formation, primary screen, imaging, VEGF stimulated, CD31 staining, tube area, NPC library (AID 1117340;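 active means compound that reduces growth-factor-driven endothelial tube area in a mixed cell culture, no cutoff stated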). The following applies: VEGF-stimulated ADSC/ECFC co-culture, at 10 µM, stronger effect = higher value.
Experiment [14] is described as follows: HCT116 colon cancer cell growth inhibition, primary screen, CellTiter-Glo luminescence, NPC library (AID 1117342;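 active means compounds that lower survival of HCT116 colon cancer cells in the luminescence readout, no numeric limit stated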). The following applies: at 20 µM (top of the series).
Experiment [15] is described as follows: reduced SW480 viability measured with CellTiter-Glo, NPC library, primary (AID 1117343;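 active means compounds that lower viability of the colon cancer cells in the luminescence readout, with no numeric limit stated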). Conditions: CellTiter-Glo luminescence; at 20 µM (top of the series) unless noted.
A short description of experiment [16]: NPC library primary testing for decreased DLD-1 cell viability via CellTiter-Glo (AID 1117346;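 active means compounds that lower survival of DLD-1 colon cancer cells in the luminescence readout, no cutoff given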). Conditions: DLD-1 viability, CellTiter-Glo luminescence; at 20 µM (top of the series).
Setting [17] is: stronger effect = lower value, cell number ratio, induced over uninduced.
The mark [18] stands for this setting: measured here: relative caspase fold change +Dox/-Dox.
Setting [19] is: measured here: total cells with miR-34 induction, stronger effect = lower value.
Where [20] appears, read: measured here: total cells without miR-34 induction.

NAD(+) hydrolase SARM1 (Homo sapiens), sequence (Q6SZW1 whole entry, looked up): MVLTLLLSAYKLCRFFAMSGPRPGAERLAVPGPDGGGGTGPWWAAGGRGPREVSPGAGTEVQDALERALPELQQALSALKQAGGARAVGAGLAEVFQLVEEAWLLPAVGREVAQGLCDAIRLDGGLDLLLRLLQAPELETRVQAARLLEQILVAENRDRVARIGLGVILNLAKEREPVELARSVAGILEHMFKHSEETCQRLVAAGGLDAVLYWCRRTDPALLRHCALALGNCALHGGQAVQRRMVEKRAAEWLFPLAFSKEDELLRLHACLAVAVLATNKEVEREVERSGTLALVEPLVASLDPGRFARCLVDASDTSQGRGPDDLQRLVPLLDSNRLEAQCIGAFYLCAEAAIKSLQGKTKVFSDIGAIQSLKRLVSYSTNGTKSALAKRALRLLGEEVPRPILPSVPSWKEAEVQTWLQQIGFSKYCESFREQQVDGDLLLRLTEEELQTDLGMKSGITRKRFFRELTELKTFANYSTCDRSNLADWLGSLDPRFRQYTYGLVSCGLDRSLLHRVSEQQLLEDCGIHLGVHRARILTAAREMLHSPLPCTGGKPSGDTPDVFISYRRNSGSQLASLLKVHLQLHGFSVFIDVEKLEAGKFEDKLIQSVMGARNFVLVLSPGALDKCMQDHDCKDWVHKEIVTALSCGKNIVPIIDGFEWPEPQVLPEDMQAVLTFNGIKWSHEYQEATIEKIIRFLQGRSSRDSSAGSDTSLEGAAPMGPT

As to `COC(=O)CCCCC(CCSS/C(CCO)=C(\C)N(C=O)Cc1cnc(C)nc1N)SC(C)=O` (centres undefined), the nuclear beta-catenin stimulation in experiment [1] (at 10 µM) is 1% (inactive); in experiment [1] (stimulation, at 2 µM) it was -1%. Moreover, the insulin secretion stimulation in experiment [2] was 0.75% (inactive). Moreover, the GLP1 secretion stimulation in experiment [3] is 0.4% (inactive).

For the compound `CCCCCCOC(=O)c1cccnc1`, the nuclear beta-catenin stimulation in experiment [1] (at 10 µM) is 5.7% (inactive); in [1] (stimulation, at 2 µM) it was 1.5%. Moreover, the insulin secretion stimulation in [2] is -1.25% (inactive). The GLP1 secretion stimulation in experiment [3] was -0.9% (inactive).

In the case of `Cc1cccc(Nc2cc(Cl)nc(SCC(=O)O)n2)c1C`, in experiment [4], the survival was 88 (inactive). Besides, the nuclear beta-catenin stimulation in [1] (at 10 µM) was -0.3% (inactive); in experiment [1] (stimulation, at 2 µM), 0.2%. In [2], the insulin secretion stimulation is -0.2% (inactive). Further, the GLP1 secretion stimulation in [3] is -3.8% (inactive). Moreover, the z-score in experiment [5] (MELAS cybrid survival, CellTiter-Glo 48 h, stronger effect = higher value) is -0.392 (inactive); in [5] (Rieske KO mouse fibroblast survival, CellTiter-Glo 72 h) it was -0.362; in [6], 0.215 (inactive).

As to `CCc1cccc(N(C)C(N)=Nc2cccc3ccccc23)c1`, the fluorescence ratio (interference) in [7] is 1 (inactive). In addition, the nuclear beta-catenin stimulation in experiment [1] (at 10 µM) is -1.6% (inactive); in experiment [1] (stimulation, at 2 µM), -1.7%. Further, the insulin secretion stimulation in experiment [2] is 60.2% (active). The GLP1 secretion stimulation in experiment [3] was 1.6% (inactive). Moreover, the fold change is 1.03 (inactive) in experiment [8] (setting [17]) and 1.33 in experiment [8] (setting [18]). Moreover, the cell count in experiment [8] (setting [19]) was 7210; in experiment [8] (setting [20]), 6970. In addition, in [9], the compound was called inactive. Further, the z-score in [6] is -1.44 (inactive).

For `C/C(=N\O)[C@@H](C)NCC(C)(C)CN[C@H](C)/C(C)=N/O`, the nuclear beta-catenin stimulation in experiment [1] (at 10 µM) is 1.5% (inactive); in [1] (stimulation, at 2 µM) it was -1.3%. Also, the insulin secretion stimulation in experiment [2] was 1.9% (inactive). Also, the GLP1 secretion stimulation in experiment [3] was -8.7% (inactive).

In the case of `CN1CCN(C2Cc3ccccc3Sc3ccc(Cl)cc32)CC1` (centres undefined), in experiment [7], the fluorescence ratio (interference) was 1 (inactive). The nuclear beta-catenin stimulation in experiment [1] (at 10 µM) is 5.2% (inactive); in experiment [1] (stimulation, at 2 µM), -1.6%. In experiment [2], the insulin secretion stimulation was 6.6% (inactive). Further, the GLP1 secretion stimulation in experiment [3] is 13.2% (inactive). Also, the fold change in experiment [8] (setting [17]) is 1.08 (inactive); in experiment [8] (setting [18]) it was 0.783. Further, the cell count in [8] (setting [19]) came to 5640; in experiment [8] (setting [20]), 5230. Also, the outcome in experiment [9] was inactive. Further, in experiment [6], the z-score is -1.27 (inactive).

With `O=C(OCc1ccccc1)c1cccnc1`, the nuclear beta-catenin stimulation in experiment [1] (at 10 µM) is -0.5% (inactive); in experiment [1] (stimulation, at 2 µM) it was -2.3%. Also, the insulin secretion stimulation in experiment [2] was 0.3% (inactive). For the same compound, the GLP1 secretion stimulation in experiment [3] is -1.9% (inactive).

For the compound `CCC(C(=O)OCCOCCN(CC)CC)c1ccccc1` (centres undefined), the nuclear beta-catenin stimulation is 1.3% (inactive) in [1] (at 10 µM) and -2.5% in [1] (stimulation, at 2 µM). For the same compound, the insulin secretion stimulation in experiment [2] was 5.45% (inactive). In addition, the GLP1 secretion stimulation in [3] is 7.5% (inactive).

On to `CCCCC(CC)COC(=O)CC(C(=O)OCC(CC)CCCC)S(=O)(=O)O` (centres undefined), for which the nuclear beta-catenin stimulation is 2.7% (inactive) in experiment [1] (at 10 µM) and -0.9% in [1] (stimulation, at 2 µM). For the same compound, the insulin secretion stimulation in experiment [2] is -1.3% (inactive). The GLP1 secretion stimulation in experiment [3] was 84.6% (active). Also, the red/green cell ratio (normalised) in experiment [10] (actives lie on both sides, counts scaled to control wells, 1 = unselective) is 0.91 (inactive). In addition, the normalised cell number worked out at 0.99 in experiment [10] (measured here: epithelial PC-3E GFP cell survival) and 0.9 in experiment [10] (measured here: mesenchymal TEM4-18 mCherry cell survival). For the same compound, the fold change was 0.854 (inactive) in experiment [8] (setting [17]) and 1.07 in [8] (setting [18]). The cell count in [8] (setting [19]) turned out to be 8120; in experiment [8] (setting [20]) it was 9510. The remaining NAD in [11] was 10 nM (inactive).

On to `FC(F)(F)C(F)(F)C(F)(F)C(F)(F)C(F)(F)C(F)(F)C(F)(F)C(F)(F)Br`, for which the nuclear beta-catenin stimulation in experiment [1] (at 10 µM) is -0.6% (inactive); in experiment [1] (stimulation, at 2 µM), 11.4%. In addition, the viability decrease in experiment [12] was 8.2% (inactive). The tube area decrease in [13] was -4.5% (inactive). The inhibition of viability in experiment [14] is 12.1% (inactive). Besides, the values for the viability decrease (inhibition) in experiment [15] and in experiment [16] were -4.8% (inactive) and 7.2% (inactive), respectively.
